± gives the standard deviation.
What was measured:
Conditions in all cases: modulator concentration 10 µM
[1] = system: RAW-Dual (murine macrophage reporter line); assay: NF-kB reporter (SEAP) activity fold change vs agonist alone; higher = enhanced NF-kB activity
Procedure, shortened: (§1)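 RAW-Dual murine macrophage reporter cells were seeded at 50 000 per well in 384-well plates and pre-incubated 1 hour at 37 °C with compound pin-transferred to 10 μM final. After 1 hour, a PRR agonist was added and cells incubated overnight. Supernatant NF-κB (SEAP, QUANTI-Blue, 620 nm absorbance) and IRF (Lucia luciferase, QUANTI-Luc, luminescence) signals were divided by the mean agonist-only control on the same plate to give fold change. Two replicate plates were averaged, with errors by propagation.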

[2] = system: RAW-Dual (murine macrophage reporter line); assay: IRF reporter (Lucia luciferase) activity fold change vs agonist alone; higher = enhanced IRF activity
Procedure, shortened: as §1

[3] = system: RAW-Dual (murine macrophage reporter line); assay: viability score (confluency relative to resting cells, overnight) (fraction); higher = more viable, active = viable (0.7 or more)
Procedure, shortened: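 Overnight exposure to 10 μM final compound was carried out on RAW-Dual macrophages in 384-well plates. IncuCyte software generated two confluency masks over all wells imaged with IncuCyte. The viability score gives confluency in relation to resting cells. A compound met the cutoff if each mask exceeded 70% of resting cells.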

[4] = agonist: CpG ODN 1826 0.5 ug/mL

Row | Compound | NF-kB reporter [1, 4] | NF-kB reporter ([1]; agonist: LPS 0.1 ug/mL) | NF-kB reporter ([1]; agonist: MPLA […]) | IRF reporter ([2]; agonist: 3'3'-cGAMP 10 ug/mL) | IRF reporter ([2]; agonist: LPS 0.1 ug/mL) | IRF reporter ([2]; agonist: MPLA […]) | viability score [3]
1 | Cc1ccc(OCCCOc2cccc3cccnc23)c(C)c1 | 0.854 ± 0.11 | 1.1 ± 0.073 | 1.62 ± 0.11 | 0.932 ± 0.07 | 1.26 ± 0.14 | 2.82 ± 0.39 | 0.895 (active)
2 | Cc1cccc(C(=O)NC2CCC(F)(F)CC2)c1 | 1.07 ± 0.068 | 0.934 ± 0.082 | 1.03 ± 0.058 | 0.823 ± 0.034 | 1.1 ± 0.058 | 0.99 ± 0.2 | 1 (active)
3 | CCN(CC)CCNC(=O)c1c(C)[nH]c(/C=C2\C(=O)Nc3ccc(F)cc32)c1C | 0.102 ± 0.0079 | 0.192 ± 0.015 | 0.475 ± 0.031 | 0.0578 ± 0.003 | 0.0794 ± 0.014 | 0.0928 ± 0.022 | 0.359 (inactive)
4 | CCC(=O)Nc1ccc(S(=O)(=O)NCC2CCN(c3ncc(F)cn3)CC2)c(C)c1 | 1.06 ± 0.096 | 1.2 ± 0.096 | 1.04 ± 0.065 | 1.79 ± 0.1 | 1.21 ± 0.11 | 1.08 ± 0.093 | 0.986 (active)
5 | CC(C)(C)N.CCCC(NC(C)C(=O)N1C(C(=O)O)CC2CCCCC21)C(=O)OCC (configuration not stated) | 0.927 ± 0.074 | 0.864 ± 0.15 | 0.947 ± 0.094 | 0.996 ± 0.036 | 1.21 ± 0.16 | 1.3 ± 0.18 | 1.02 (active)
6 | O=[N+]([O-])c1ccc2nc(S)sc2c1 | 0.847 ± 0.068 | 1.11 ± 0.15 | 1.11 ± 0.027 | 0.82 ± 0.082 | 0.986 ± 0.12 | 1.03 ± 0.15 | 0.992 (active)
7 | COc1cc(OC)cc(C(=O)N2CCN(c3ccc(Nc4cccc(C)n4)nn3)CC2)c1 | 0.54 ± 0.042 | 0.981 ± 0.081 | 1.01 ± 0.029 | 0.904 ± 0.039 | 0.951 ± 0.096 | 1.12 ± 0.2 | 0.996 (active)
8 | O=C(CCC(=O)Nc1ccccc1)NN=Cc1ccc(Cl)cc1 | 1.01 ± 0.06 | 0.993 ± 0.062 | 1 ± 0.08 | 0.98 ± 0.036 | 1.48 ± 0.2 | 1.22 ± 0.13 | 1 (active)
9 | O=[N+]([O-])c1ccc(CN2c3ccccc3C3=C(CCCC3)C23CCCCC3)cc1 | 0.959 ± 0.074 | 1.04 ± 0.08 | 0.936 ± 0.1 | 0.951 ± 0.057 | 1.33 ± 0.16 | 1.6 ± 0.27 | 1.03 (active)
10 | CNCCC(Oc1ccc(C(F)(F)F)cc1)c1ccccc1.Cl (configuration not stated) | 0.766 ± 0.072 | 0.848 ± 0.087 | 1.33 ± 0.19 | 1.04 ± 0.13 | 0.972 ± 0.056 | 0.9 ± 0.19 | 0.379 (inactive)
11 | O=C(Nc1ncc(S(=O)(=O)c2ccc([N+](=O)[O-])cc2)s1)c1cccs1 | 1.06 ± 0.11 | 1.09 ± 0.06 | 0.914 ± 0.06 | 0.987 ± 0.03 | 1.49 ± 0.27 | 1.18 ± 0.21 | 1.01 (active)
12 | CC(C)(C)C(=O)C(Oc1ccc(Cl)cc1)n1ccnc1 (configuration not stated) | 1.3 ± 0.33 | 0.983 ± 0.33 | 1.08 ± 0.13 | 1.07 ± 0.044 | 1.31 ± 0.36 | 1.34 ± 0.1 | 0.892 (active)
13 | O=C(c1cccs1)c1nc2c(n1O)CCCCC2 | 1.01 ± 0.079 | 1.02 ± 0.076 | 0.967 ± 0.069 | 0.992 ± 0.056 | 1.17 ± 0.18 | 0.858 ± 0.085 | 0.899 (active)
14 | Cl.Clc1ccccc1CN1CCc2sccc2C1 | 0.93 ± 0.092 | 0.952 ± 0.11 | 0.916 ± 0.024 | 0.902 ± 0.05 | 1.01 ± 0.14 | 1.1 ± 0.25 | 0.992 (active)
15 | COc1cccc2c1C(=O)c1c(O)c3c(c(O)c1C2=O)C[C@@](O)(C(C)=O)C[C@@H]3O[C@H]1C[C@H](N)[C@H](O)[C@H](C)O1 [Prestw-487] | 0.0705 ± 0.0054 | 0.0667 ± 0.019 | 0.095 ± 0.0092 | 0.0214 ± 0.0026 | 0.024 ± 0.0063 | 0.0245 ± 0.0067 | 0.325 (inactive)
16 | Cc1c(Cl)ccc2c1NC(C(=O)O)C1CC=CC21 (configuration not stated) | 0.814 ± 0.045 | 1.05 ± 0.092 | 0.755 ± 0.063 | 0.615 ± 0.034 | 1.19 ± 0.091 | 1.13 ± 0.099 | 0.994 (active)
17 | Clc1ccc(-c2nc(-c3ccc(I)cc3)[nH]c2-c2ccc(Cl)cc2)cc1 | 0.641 ± 0.049 | 0.91 ± 0.1 | 0.985 ± 0.1 | 0.929 ± 0.082 | 1.19 ± 0.24 | 1.27 ± 0.3 | 1.02 (active)
18 | CCC(=O)N1CCCC1c1nc2ccccc2n1CCOc1ccc(Cl)cc1 (configuration not stated) | 0.717 ± 0.18 | 1.15 ± 0.063 | 1.2 ± 0.095 | 0.967 ± 0.097 | 0.992 ± 0.21 | 1.1 ± 0.1 | 0.996 (active)
19 | CN(C)c1ccc(C=C(C#N)c2nc(-c3cc4ccccc4oc3=O)cs2)cc1 | 0.972 ± 0.057 | 1.04 ± 0.13 | 0.955 ± 0.079 | 0.86 ± 0.03 | 1.36 ± 0.091 | 1.15 ± 0.24 | 1.01 (active)
20 | Cc1nc2n(c(=O)c1CCN1CCC(c3noc4cc(F)ccc34)CC1)CCCC2 | 0.741 ± 0.18 | 0.982 ± 0.09 | 0.915 ± 0.06 | 0.891 ± 0.036 | 1.13 ± 0.3 | 1.03 ± 0.13 | 1.01 (active)
21 | Cc1ccc(NC(=O)CN2C(=O)c3ccccc3C2=O)c(C(=O)O)c1 | 0.789 ± 0.077 | 0.894 ± 0.057 | 1.05 ± 0.091 | 0.982 ± 0.049 | 1.32 ± 0.098 | 1.5 ± 0.18 | 1.02 (active)
22 | CCOC(=O)C1=C(C)NC(C)=C(C(=O)OCC)C1c1ccccc1/C=C/C(=O)OC(C)(C)C | 1.04 ± 0.15 | 1.14 ± 0.3 | 1.14 ± 0.26 | 0.586 ± 0.032 | 1.39 ± 0.29 | 1.15 ± 0.086 | 0.965 (active)
23 | CN(C)C(=O)c1cc2cnc(Nc3ccc(N4CCNCC4)cn3)nc2n1C1CCCC1 | 0.832 ± 0.036 | 0.887 ± 0.11 | 0.941 ± 0.071 | 0.987 ± 0.046 | 1.35 ± 0.29 | 1.53 ± 0.49 | 0.711 (active)
24 | CCCCCc1ccc(-c2ccc(-c3noc(-c4ccc(CCCC)cc4)n3)cc2)cc1 | 0.969 ± 0.08 | 0.97 ± 0.07 | 0.914 ± 0.086 | 0.94 ± 0.067 | 1.32 ± 0.25 | 1.45 ± 0.31 | 1.01 (active)
25 | O=C(Cn1ccnc1[N+](=O)[O-])NCCO [Prestw-649] | 1.09 ± 0.081 | 1.01 ± 0.12 | 1.05 ± 0.03 | 1.09 ± 0.16 | 0.982 ± 0.11 | 0.994 ± 0.15 | 1 (active)
26 | CC1CCN(c2ccc(-c3ccc(NC(=O)c4ccc5ncsc5c4)cc3)nn2)CC1 | 0.914 ± 0.039 | 0.98 ± 0.078 | 1.02 ± 0.057 | 0.967 ± 0.045 | 1.09 ± 0.12 | 1.17 ± 0.23 | 0.986 (active)
